Values joined by “and” are separate entries in the source; they are usually repeats but may differ in a detail not shown here. Equal entries are not always repeated. Records with an inconclusive call do not appear. Where a structure was tested more than once in an assay, its records may differ in their call. Active and inactive are the calls of the source. The calls were made as follows, unless noted: active = hit-call score of the fitted dose curve at least 0.9, where 1 is the maximum; inactive = score below 0.9.
Legend:
[1] = ATG_NFI_CIS: Attagene CIS-FACTORIAL HepG2 Assay for human Nuclear Factor I (NFI) (AID 2282989); conditions: HepG2 cis-regulatory reporter, NFI response element transcription; actives raise or lower the signal
Summary of the method: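 HepG2, transient MRTU, 24 h exposure; RNA→cDNA→PCR→FAM label→HpaI→CE fluorescence. Bidirectional fit, DMSO = baseline.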

[2] = target: Myc proto-oncogene protein (Homo sapiens) (UniProt P01106); test: ATG_Myc_CIS: Attagene CIS-FACTORIAL HepG2 Assay for human Myelocytomatosis (Myc) Proto-Oncogene Transcription Factor (AID 2282990); conditions: HepG2, Attagene cis-reporter transcription factor activity; actives raise or lower the signal
Sequence of Myc proto-oncogene protein (Homo sapiens) (P01106 whole entry, looked up): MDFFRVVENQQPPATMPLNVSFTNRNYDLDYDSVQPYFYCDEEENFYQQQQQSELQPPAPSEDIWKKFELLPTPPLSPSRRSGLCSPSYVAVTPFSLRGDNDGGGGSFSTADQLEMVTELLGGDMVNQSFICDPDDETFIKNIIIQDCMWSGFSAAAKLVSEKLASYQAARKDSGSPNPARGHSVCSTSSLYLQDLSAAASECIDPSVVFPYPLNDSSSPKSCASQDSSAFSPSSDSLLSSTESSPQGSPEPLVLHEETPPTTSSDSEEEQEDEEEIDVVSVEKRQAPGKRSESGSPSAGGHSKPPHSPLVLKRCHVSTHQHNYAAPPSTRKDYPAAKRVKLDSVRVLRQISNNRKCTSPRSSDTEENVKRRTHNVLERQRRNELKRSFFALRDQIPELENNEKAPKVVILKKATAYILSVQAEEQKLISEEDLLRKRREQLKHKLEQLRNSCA
Summary of the method: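 Multiplexed cis-reporter transcription in HepG2 cells after 24 h chemical treatment. Reporter mRNA measured by RT-PCR and capillary electrophoresis fluorescence; activity fitted bidirectionally against DMSO control.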

[3] = ATG_NF_kB_CIS: Attagene CIS-FACTORIAL HepG2 Assay for human Nuclear Factor Kappa B (NF-kB) (AID 2282991); conditions: HepG2 Attagene cis-factorial NF-kB reporter mRNA; actives raise or lower the signal
Summary of the method: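 HepG2 cells transiently transfected with multiplexed cis-element reporter units measuring endogenous transcription factor activity; reporter mRNA read 24 h after dosing by RT-PCR, fluorescent labelling, HpaI digestion and capillary electrophoresis. Bidirectional fit against DMSO baseline.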

[4] = ATG_NRF2_ARE_CIS: Attagene CIS-FACTORIAL HepG2 Assay for human Nuclear Factor Erythroid 2 Related Factor 2 (NFR2) response to Antioxidant Response Elements (ARE) (AID 2282992); conditions: HepG2 Attagene ARE/NRF2 reporter, transcription factor activity; actives raise or lower the signal
Summary of the method: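 Readout: reporter mRNA quantified by RT-PCR plus FAM-labelled primer extension, HpaI digestion and capillary electrophoresis, 24 h after dosing transfected HepG2 cells. Gain or loss of signal is fitted bidirectionally against DMSO baseline.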

[5] = ATG_Oct_MLP_CIS: Attagene CIS-FACTORIAL HepG2 Assay for human Octamer-Binding Transcription Factor (Oct) (AID 2282993); conditions: HepG2 Attagene cis-factorial Oct reporter, mRNA; actives raise or lower the signal
Summary of the method: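 Multiplexed cis-reporter assay in human liver HepG2 cells, 24 h incubation. Reporter RNA amplified and labelled, then resolved by capillary electrophoresis; DMSO serves as negative control and baseline.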

[6] = target: Cellular tumor antigen p53 (Homo sapiens) (UniProt P04637); test: ATG_p53_CIS: Attagene CIS-FACTORIAL HepG2 Assay for human p53 Transcription Factor (AID 2282994); conditions: HepG2 p53 cis-element reporter, Attagene mRNA; actives raise or lower the signal
Sequence of Cellular tumor antigen p53 (Homo sapiens) (P04637 whole entry, looked up): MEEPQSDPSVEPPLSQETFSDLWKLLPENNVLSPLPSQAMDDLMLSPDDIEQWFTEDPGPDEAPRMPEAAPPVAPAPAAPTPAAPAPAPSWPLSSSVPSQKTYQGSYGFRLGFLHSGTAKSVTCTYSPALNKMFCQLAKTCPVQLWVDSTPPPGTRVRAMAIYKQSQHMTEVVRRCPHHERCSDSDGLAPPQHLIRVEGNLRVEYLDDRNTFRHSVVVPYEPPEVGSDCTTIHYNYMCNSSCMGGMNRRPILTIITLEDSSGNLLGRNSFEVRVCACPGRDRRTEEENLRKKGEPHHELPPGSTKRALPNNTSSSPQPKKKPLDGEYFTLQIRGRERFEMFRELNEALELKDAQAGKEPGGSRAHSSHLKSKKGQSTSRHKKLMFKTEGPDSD
Summary of the method: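 Read-out: reporter mRNA by RT-PCR plus capillary electrophoresis with fluorescence detection. Human HepG2 liver cells carried transfected multi-reporter cis-element constructs, dosed 24 h. Gain or loss of signal fitted bidirectionally against DMSO control.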

[7] = target: human Peroxisome Proliferator-activated Receptor alpha (PPARa), PPARA (gene 5465) (UniProt Q07869); test: ATG_PPARa_TRANS: Attagene TRANS-FACTORIAL HepG2 Assay for human Peroxisome Proliferator-activated Receptor alpha (PPARa) (AID 2283001; active = hit-call score of the fitted dose curve at least 0.9, where 1 is the maximum;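 as to AC50: potency for gain of reporter signal over DMSO so agonist or activator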)
Sequence of human Peroxisome Proliferator-activated Receptor alpha (PPARa), PPARA (gene 5465) (Q07869 whole entry, looked up, the tested form may be a part): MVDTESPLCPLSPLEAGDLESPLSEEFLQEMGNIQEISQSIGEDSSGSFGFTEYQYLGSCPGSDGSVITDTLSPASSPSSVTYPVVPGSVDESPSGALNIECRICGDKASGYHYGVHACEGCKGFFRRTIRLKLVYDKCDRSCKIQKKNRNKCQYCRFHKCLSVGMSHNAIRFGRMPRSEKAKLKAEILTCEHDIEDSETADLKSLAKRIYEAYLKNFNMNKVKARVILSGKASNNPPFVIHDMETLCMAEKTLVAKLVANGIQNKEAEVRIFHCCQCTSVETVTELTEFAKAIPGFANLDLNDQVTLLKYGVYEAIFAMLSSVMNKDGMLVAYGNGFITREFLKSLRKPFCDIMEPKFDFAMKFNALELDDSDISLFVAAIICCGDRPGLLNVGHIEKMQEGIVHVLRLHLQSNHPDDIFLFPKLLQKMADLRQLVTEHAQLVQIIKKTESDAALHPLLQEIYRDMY
Summary of the method: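 Exposure: 24 h, transiently transfected HepG2 cells. Endpoint: GAL4-UAS reporter mRNA, RT-PCR with capillary electrophoresis fluorescence. Baseline: DMSO; increases fitted.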

[8] = target: human Peroxisome Proliferator-activated Receptor delta (PPARd), PPARD (gene 5467) (UniProt Q03181); test: ATG_PPARd_TRANS: Attagene TRANS-FACTORIAL HepG2 Assay for human Peroxisome Proliferator-activated Receptor delta (PPARd) (AID 2283002; active = hit-call score of the fitted dose curve at least 0.9, where 1 is the maximum)
Sequence of human Peroxisome Proliferator-activated Receptor delta (PPARd), PPARD (gene 5467) (Q03181 whole entry, looked up, the tested form may be a part): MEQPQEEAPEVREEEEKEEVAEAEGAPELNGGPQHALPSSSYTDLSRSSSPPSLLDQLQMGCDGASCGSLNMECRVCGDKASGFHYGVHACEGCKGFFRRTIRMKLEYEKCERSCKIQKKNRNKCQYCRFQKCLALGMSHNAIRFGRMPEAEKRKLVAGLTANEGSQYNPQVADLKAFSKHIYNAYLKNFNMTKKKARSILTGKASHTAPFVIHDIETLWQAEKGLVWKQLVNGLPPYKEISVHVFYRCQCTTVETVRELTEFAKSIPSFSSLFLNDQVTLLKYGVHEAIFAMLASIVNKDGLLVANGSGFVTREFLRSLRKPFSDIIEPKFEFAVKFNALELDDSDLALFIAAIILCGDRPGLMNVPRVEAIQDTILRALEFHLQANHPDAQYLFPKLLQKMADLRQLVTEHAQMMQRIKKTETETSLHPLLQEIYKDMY
Summary of the method: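 Multiplexed trans-activation format: HepG2 liver cells expressing exogenous NR-Gal4 chimeras and GAL4-UAS reporters were exposed for 24 h. Reporter mRNA was detected by RT-PCR with capillary electrophoresis fluorescence; activity fitted as gain of signal relative to DMSO.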

[9] = target: Peroxisome proliferator-activated receptor gamma (Homo sapiens) (UniProt P37231); test: ATG_PPARg_TRANS: Attagene TRANS-FACTORIAL HepG2 Assay for human Peroxisome Proliferator-activated Receptor-gamma (PPARg) (AID 2283007; active = hit-call score of the fitted dose curve at least 0.9, where 1 is the maximum)
Sequence of Peroxisome proliferator-activated receptor gamma (Homo sapiens) (P37231 whole entry, looked up, the tested form may be a part): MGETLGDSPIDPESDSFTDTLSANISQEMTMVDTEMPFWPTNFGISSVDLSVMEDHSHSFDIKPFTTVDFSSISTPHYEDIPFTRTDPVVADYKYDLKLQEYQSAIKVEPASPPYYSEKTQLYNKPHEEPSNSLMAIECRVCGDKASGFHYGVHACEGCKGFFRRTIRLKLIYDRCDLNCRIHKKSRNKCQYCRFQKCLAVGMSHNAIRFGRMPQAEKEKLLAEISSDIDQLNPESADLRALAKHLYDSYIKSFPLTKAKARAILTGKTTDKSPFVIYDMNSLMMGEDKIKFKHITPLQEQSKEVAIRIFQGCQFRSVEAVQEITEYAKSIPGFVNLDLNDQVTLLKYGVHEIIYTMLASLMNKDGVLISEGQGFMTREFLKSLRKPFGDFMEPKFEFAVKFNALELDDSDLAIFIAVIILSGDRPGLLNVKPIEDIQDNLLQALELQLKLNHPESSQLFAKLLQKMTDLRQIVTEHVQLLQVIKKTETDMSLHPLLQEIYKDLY
Summary of the method: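 HepG2 cells transiently transfected with multiplexed GAL4-UAS reporter units and exogenous chimeric NR-Gal4 proteins; reporter mRNA quantified after 24 h compound exposure by RT-PCR, fluorescent labelling, HpaI digestion and capillary electrophoresis; gain-of-signal fitted versus DMSO baseline.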

[10] = target: Nuclear receptor subfamily 1 group I member 2 (Homo sapiens) (UniProt O75469); test: ATG_PXR_TRANS: Attagene TRANS-FACTORIAL HepG2 Assay for human Pregnane X Receptor (PXR) (AID 2283008; active = hit-call score of the fitted dose curve at least 0.9, where 1 is the maximum)
Sequence of Nuclear receptor subfamily 1 group I member 2 (Homo sapiens) (O75469 whole entry, looked up, the tested form may be a part): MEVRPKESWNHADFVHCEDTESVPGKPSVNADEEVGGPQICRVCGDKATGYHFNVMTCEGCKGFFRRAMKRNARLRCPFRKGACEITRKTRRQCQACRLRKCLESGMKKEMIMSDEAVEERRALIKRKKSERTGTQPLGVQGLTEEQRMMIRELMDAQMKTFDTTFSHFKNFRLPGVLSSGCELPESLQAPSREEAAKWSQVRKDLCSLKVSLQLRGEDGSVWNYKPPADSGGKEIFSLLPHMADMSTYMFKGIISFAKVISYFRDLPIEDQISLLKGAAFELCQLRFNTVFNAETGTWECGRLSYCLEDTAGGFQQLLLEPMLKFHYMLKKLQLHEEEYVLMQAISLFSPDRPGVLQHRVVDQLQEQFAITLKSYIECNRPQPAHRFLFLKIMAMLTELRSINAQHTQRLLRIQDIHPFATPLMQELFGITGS
Summary of the method: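 Trans-factorial format: exogenous NR-Gal4 fusion activity, not endogenous factor, in transfected human HepG2 liver cells. After 24 h dosing, RNA isolated, reverse-transcribed, amplified and resolved by capillary electrophoresis; induction scored versus DMSO.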

[11] = BSK_3C_TissueFactor: BioMAP Diversity Plus: 3C Assay for Tissue Factor Biomarker Activity (AID 2282997); conditions: BioMAP 3C HUVEC, tissue factor biomarker readout; actives raise or lower the signal
Summary of the method: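 Readout: Tissue Factor ELISA. Cells: human primary umbilical vein endothelium. Time: 24 h after dosing. Analysis: bidirectional fit, DMSO baseline.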

[12] = BSK_3C_uPAR: BioMAP Diversity Plus: 3C Assay for Urokinase-type plasminogen activator receptor (uPAR) Biomarker Activity (AID 2282998); conditions: BioMAP 3C HUVEC, uPAR biomarker ELISA; actives raise or lower the signal
Summary of the method: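 Dose primary human umbilical vein endothelial cells, incubate 24 h, measure cell-surface uPAR by ELISA, then fit the signal in both directions against the DMSO negative control.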

[13] = BSK_3C_VCAM1: BioMAP Diversity Plus: 3C Assay for Vascular cell adhesion molecule 1 (VCAM1) Biomarker Activity (AID 2282999); conditions: BioMAP 3C HUVEC, VCAM1 ELISA, cytokine-stimulated; actives raise or lower the signal
Summary of the method: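 Vascular primary endothelium (human umbilical vein) was exposed to chemicals and assayed 24 h later. VCAM-1 levels came from ELISA, with DMSO serving as baseline for bidirectional fitting.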

[14] = read-out: Intercellular Adhesion Molecule 1 (ICAM1), ICAM1 (gene 3383); test: BSK_3C_ICAM1: BioMAP Diversity Plus: 3C Assay for Intercellular Adhesion Molecule 1 (ICAM1) Biomarker Activity (AID 2283003); conditions: primary human endothelial cells (HUVEC); actives raise or lower the signal
Summary of the method: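 Using DMSO as baseline, bidirectional curve fitting was applied to ICAM-1 ELISA signals from HUVEC in the 3C system, measured 24 h after compound addition.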

[15] = BSK_3C_Proliferation: Cell Proliferation Assessment in the BioMAP Diversity Plus: 3C Assay (AID 2283006); conditions: primary human endothelial cells (HUVEC);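 as to AC50: potency may reflect either rise or fall in cell number versus DMSO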
Summary of the method: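 Measured here: sulforhodamine B (0.1%) staining of TCA-fixed sub-confluent umbilical vein endothelial cultures 48 h post-dosing, absorbance 560 nm. DMSO served as negative control and baseline; both signal gain and loss were modelled.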

[16] = BSK_4H_Eotaxin3: BioMAP Diversity Plus: 4H Assay for Eotaxin 3 Biomarker Activity (AID 2283000); conditions: primary human endothelial cells (HUVEC); actives raise or lower the signal
Summary of the method: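 HUVEC, 24 h post-dose, ELISA for Eotaxin-3/CCL26. Gain or loss of signal fitted bidirectionally vs DMSO baseline.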

[17] = target: human RAR-related Orphan Receptor beta (RORb), RORB (gene 6096) (UniProt Q92753); test: ATG_RORb_TRANS: Attagene TRANS-FACTORIAL HepG2 Assay for human RAR-related Orphan Receptor beta (RORb) (AID 2283010; active = hit-call score of the fitted dose curve at least 0.9, where 1 is the maximum)
Sequence of human RAR-related Orphan Receptor beta (RORb), RORB (gene 6096) (Q92753 whole entry, looked up, the tested form may be a part): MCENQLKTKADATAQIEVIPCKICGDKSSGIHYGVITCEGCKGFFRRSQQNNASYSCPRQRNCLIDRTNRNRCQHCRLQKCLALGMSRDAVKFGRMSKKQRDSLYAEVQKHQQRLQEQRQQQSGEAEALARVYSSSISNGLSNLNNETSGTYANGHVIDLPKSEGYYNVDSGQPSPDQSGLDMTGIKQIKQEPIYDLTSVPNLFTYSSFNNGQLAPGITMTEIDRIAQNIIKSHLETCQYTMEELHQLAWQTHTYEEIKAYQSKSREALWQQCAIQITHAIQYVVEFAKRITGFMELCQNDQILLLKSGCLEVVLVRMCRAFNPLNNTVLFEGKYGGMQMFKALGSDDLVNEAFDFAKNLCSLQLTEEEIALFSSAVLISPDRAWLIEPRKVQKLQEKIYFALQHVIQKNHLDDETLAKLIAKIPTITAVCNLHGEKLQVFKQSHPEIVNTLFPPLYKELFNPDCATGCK
Summary of the method: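 Multiplexed transcription-factor reporter assay: HepG2 cells transiently carrying NR-Gal4/GAL4-UAS constructs, 24 h treatment, mRNA quantified by RT-PCR plus capillary electrophoresis fluorescence; activity scored as induction over DMSO.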

[18] = target: human Retinoic Acid Receptor beta (RARb), RARB (gene 5915) (UniProt P10826); test: ATG_RARb_TRANS: Attagene TRANS-FACTORIAL HepG2 Assay for human Retinoic Acid Receptor beta (AID 2283004; active = hit-call score of the fitted dose curve at least 0.9, where 1 is the maximum)
Sequence of human Retinoic Acid Receptor beta (RARb), RARB (gene 5915) (P10826 whole entry, looked up, the tested form may be a part): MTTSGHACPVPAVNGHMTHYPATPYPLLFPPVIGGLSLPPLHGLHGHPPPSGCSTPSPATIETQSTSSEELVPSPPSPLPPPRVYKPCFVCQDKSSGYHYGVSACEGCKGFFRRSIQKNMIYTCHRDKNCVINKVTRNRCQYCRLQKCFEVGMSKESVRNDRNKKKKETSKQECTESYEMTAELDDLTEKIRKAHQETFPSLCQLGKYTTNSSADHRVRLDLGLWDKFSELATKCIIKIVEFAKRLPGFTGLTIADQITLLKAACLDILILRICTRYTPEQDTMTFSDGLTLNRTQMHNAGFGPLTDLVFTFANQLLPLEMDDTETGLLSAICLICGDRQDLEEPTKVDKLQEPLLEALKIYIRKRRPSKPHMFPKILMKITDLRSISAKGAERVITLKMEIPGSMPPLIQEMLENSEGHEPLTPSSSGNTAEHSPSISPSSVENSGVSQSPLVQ
Summary of the method: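 HepG2 cells transiently transfected with multiplexed GAL4-UAS reporter units expressing chimeric NR–Gal4 fusions; 24 h compound exposure. Reporter mRNA quantified by RT-PCR, 6-FAM labelling, HpaI digestion and capillary electrophoresis; gain-of-signal fitted against DMSO baseline.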

[19] = target: Retinoic acid receptor alpha (Homo sapiens) (UniProt P10276); test: ATG_RARa_TRANS: Attagene TRANS-FACTORIAL HepG2 Assay for human Retinoic Acid Receptor alpha (RARa) (AID 2283005; active = hit-call score of the fitted dose curve at least 0.9, where 1 is the maximum)
Sequence of Retinoic acid receptor alpha (Homo sapiens) (P10276 whole entry, looked up, the tested form may be a part): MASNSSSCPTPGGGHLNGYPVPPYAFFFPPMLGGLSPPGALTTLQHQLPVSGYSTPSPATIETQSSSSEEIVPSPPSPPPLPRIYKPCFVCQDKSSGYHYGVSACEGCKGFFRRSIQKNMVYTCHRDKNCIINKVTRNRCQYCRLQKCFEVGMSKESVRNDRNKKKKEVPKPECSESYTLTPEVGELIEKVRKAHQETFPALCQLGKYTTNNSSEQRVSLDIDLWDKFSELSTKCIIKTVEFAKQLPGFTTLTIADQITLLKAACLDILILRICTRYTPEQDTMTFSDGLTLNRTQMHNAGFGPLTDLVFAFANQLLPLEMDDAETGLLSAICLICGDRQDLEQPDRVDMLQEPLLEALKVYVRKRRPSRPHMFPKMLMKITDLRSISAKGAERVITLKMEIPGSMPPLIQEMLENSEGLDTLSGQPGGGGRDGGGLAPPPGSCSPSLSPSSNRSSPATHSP
Summary of the method: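 HepG2 cells transiently transfected with multiple reporter units expressing chimeric RARα-GAL4 fusion, with GAL4-UAS-driven reporters. After 24 h compound exposure, reporter mRNA induction quantified by RT-PCR and capillary electrophoresis with fluorescent labeling; gain-of-signal fitted relative to DMSO control.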

[20] = target: human Retinoic Acid Receptor gamma (RARg), RARG (gene 5916) (UniProt P13631); test: ATG_RARg_TRANS: Attagene TRANS-FACTORIAL HepG2 Assay for human Retinoic Acid Receptor gamma (RARg) (AID 2283009; active = hit-call score of the fitted dose curve at least 0.9, where 1 is the maximum)
Sequence of human Retinoic Acid Receptor gamma (RARg), RARG (gene 5916) (P13631 whole entry, looked up, the tested form may be a part): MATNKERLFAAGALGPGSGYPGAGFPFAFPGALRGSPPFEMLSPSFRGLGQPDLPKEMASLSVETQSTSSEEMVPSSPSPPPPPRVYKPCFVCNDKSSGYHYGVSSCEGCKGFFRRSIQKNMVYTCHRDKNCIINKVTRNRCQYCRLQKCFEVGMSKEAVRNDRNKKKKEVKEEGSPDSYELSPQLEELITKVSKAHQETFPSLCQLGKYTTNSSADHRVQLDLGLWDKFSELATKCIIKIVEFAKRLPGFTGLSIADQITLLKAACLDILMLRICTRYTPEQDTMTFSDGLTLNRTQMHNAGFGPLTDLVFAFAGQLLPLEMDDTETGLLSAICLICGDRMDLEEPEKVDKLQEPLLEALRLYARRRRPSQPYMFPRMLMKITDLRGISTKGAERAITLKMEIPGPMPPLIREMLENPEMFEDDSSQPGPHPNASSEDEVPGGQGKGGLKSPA
Summary of the method: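 Gain-of-signal relative to DMSO is reported from fluorescent capillary electrophoresis of RT-PCR reporter products. These came from HepG2 cells expressing transfected RARg-GAL4 chimeras with UAS reporters, harvested 24 h after dosing.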

Measured: AC50

CCc1ccccc1C
inactive: [1] | [2] | [3] | [4] | [5] | [6] | [7] | [8] | [9] | [10]

O=C(OC1CCCCC1)c1ccccc1C(=O)OC1CCCCC1
inactive: [1] | [2] | [3] | [5] | [6]
active: [4] 18.4 µM | [11] 7.93 µM | [12] 11.9 µM | [13] 11.7 µM | [14] 14.6 µM | [15] 9.38 µM | [9] 8.15 µM | [10] 554 nM

C=CC(=O)OCCCCCC(C)C
not listed: [17] | [18] | [19] | [20]
inactive: all other assays above

NC(=O)O
not listed: [8] | [9] | [16] | [18] | [19] | [20]
inactive: all other assays above

O=C1C2(Cl)C3(Cl)C4(Cl)C(Cl)(Cl)C5(Cl)C3(Cl)C1(Cl)C5(Cl)C24Cl (stereo not given)
active: [1] 17.2 µM | [3] 16.5 µM | [4] 6.04 µM | [5] 16.7 µM | [11] 7.03 µM | [12] 7.28 µM | [13] 10.2 µM | [14] 10.8 µM | [15] 4.9 µM | [10] 2.11 µM and 2.9 µM and 6.2 µM
inactive: [1] | [2] | [3] | [4] | [5] | [6] | [8] | [18] | [19] | [9] | [10] | [20] | [17]

COP(=S)(OC)Oc1cc(Cl)c(Cl)cc1Cl
active: [4] 34.1 µM | [11] 2.21 µM | [16] 20 µM | [7] 100 µM | [15] 20 µM | [9] 54.8 µM
not listed: [10] | [17] | [19]
inactive: all other assays above

O=C(O)C(F)(F)C(F)(F)C(F)(F)C(F)(F)C(F)(F)C(F)(F)F
active: [4] 212 µM and 219 µM | [7] 18.2 µM and 20.7 µM | [9] 65.4 µM and 72.5 µM
inactive: [1] | [2] | [3] | [4] | [5] | [6] | [11] | [12] | [13] | [16] | [8] | [14] | [18] | [19] | [15] | [9] | [10] | [20] | [17]

— PubChem BioAssay (EPA / NIEHS)
